Screening results deposited in PubChem BioAssay by several laboratories.
CYP2C19 inhib – blocks human cytochrome P450 2C19 | hit rate 21% among 96,000 | inhibition, % at 5 µM | CYP2C19 Supersomes, luciferin-H EGE luminescence, 30 min | P33261;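 active means CYP2C19 inhibition above a set limit at 5 µM in the primary screen, cut at about 50% in these data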
PostGolgi ctrl – inhibits growth of the yeast control strain | inhibition, % at 10 µM | AID 738 | hit rate 5% among 98,000 | efflux-deficient yeast background strain, growth absorbance A615, 16 h
CYP2C9 inh – blocks human cytochrome P450 2C9 | P11712 | CYP2C9 Supersomes, luciferin-H conversion, luminescence | inhibition, % at 5 µM | hit rate 20% among 96,000;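 active means blocking of liver enzyme CYP2C9 beyond about 50% at 5 µM, limit read from the data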
Target sequence (P11712 whole entry, looked up): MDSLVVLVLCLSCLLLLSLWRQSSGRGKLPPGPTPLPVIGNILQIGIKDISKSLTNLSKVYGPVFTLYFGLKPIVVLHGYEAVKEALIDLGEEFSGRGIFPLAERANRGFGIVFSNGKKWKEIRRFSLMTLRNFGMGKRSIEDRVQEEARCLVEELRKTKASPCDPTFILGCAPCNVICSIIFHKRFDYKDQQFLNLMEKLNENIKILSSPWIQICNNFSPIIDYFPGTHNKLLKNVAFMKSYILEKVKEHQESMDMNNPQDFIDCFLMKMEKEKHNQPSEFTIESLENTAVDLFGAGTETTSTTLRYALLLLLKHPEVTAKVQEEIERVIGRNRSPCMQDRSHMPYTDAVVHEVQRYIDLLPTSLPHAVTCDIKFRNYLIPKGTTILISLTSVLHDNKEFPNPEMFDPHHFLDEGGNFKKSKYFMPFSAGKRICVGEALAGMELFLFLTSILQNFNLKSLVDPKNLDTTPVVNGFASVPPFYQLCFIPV
CYP2C19 activ – increases human CYP2C19 enzyme activity | AID 1025 | recombinant CYP2C19, luciferin-H EGE luminescence; hits give high values; 0 = fully inhibited enzyme, 1 = untreated enzyme | activation factor at 5 µM | P33261 | 96,000 tested, under 10 active;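 active means activation factor of at least 2 at 5 µM in the primary screen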
PostGolgi yeast – growth inhibition of a yeast mutant, post-Golgi transport screen; post-Golgi transport phenotypic cell assay; inhibition, % at 10 µM; hit rate 0.9% among 98,000; AID 739;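 further: yeast cells grown in 1536-well plates; yeast grown about 18 h at 30C before absorbance read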
CYP2C9 activ – activators of human CYP2C9. P11712. recombinant CYP2C9, luciferin-H conversion, luminescence; hits give high values; factor 1 = untreated enzyme, 0 = blocked. activation factor at 5 µM. hit rate 1.4% among 96,000. AID 1024;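 active means activation factor of 2 or more for CYP2C9 at a 5 µM dose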
Numbers stand for hits; – = inactive; · = no result shown. Sampled rows, rich in hits. Any-hit rate of the full collection: about 32%. Unless noted, no stated cut-off is given here; in the data, active means inhibition above about 30%; inactive means the rest.

SMILES	CYP2C19 inhib	PostGolgi ctrl	CYP2C9 inh	CYP2C19 activ	PostGolgi yeast	CYP2C9 activ
Cn1c(=O)oc2cc(S(=O)(=O)Nc3cccc(C(=O)O)c3)ccc21	–	–	–	–	–	–
CC1CCN(C(=O)CN2C(=O)C(C)(C)Oc3ccc(C(=O)NC4CCCC4)cc32)CC1	–	–	–	–	–	–
O=C(CC1NC2CCCCC2NC1=O)Nc1cccc(C(F)(F)F)c1 (stereo unspecified)	–	–	–	–	–	–
CSc1nc2ccc(S(=O)(=O)Nc3c(C)n(C)n(-c4ccccc4)c3=O)cc2s1	–	–	–	–	–	–
Cc1cc(NC(=O)COc2ccc(Cl)cc2Cl)n(-c2ccccc2)n1	71.2	–	–	–	–	–
CCOc1cc(CNc2ccccc2SC)ccc1O	66.9	–	–	–	–	–
FC(F)(F)c1nnc2ccc(-n3ccnc3)nn12	–	–	–	–	–	–
Cc1ccc(Cn2nnc3c(=O)[nH]c(C4CCN(C(=O)c5cccs5)CC4)nc32)cc1	–	–	72.4	–	–	–
N#CCCN(CCC#N)c1nncs1	–	–	–	–	–	–
CCCn1c(SCC(=O)Nc2nccs2)nnc1-c1cccnc1	59	–	–	–	–	–
O=C(Nc1ccc(O)c(C(=O)O)c1)c1ccc2c(c1)C(=O)N(CC1CCCO1)C2=O (stereo unspecified)	–	–	66	–	–	–
Cc1cc2nncn2c(Cc2ccccc2)n1	–	–	–	–	–	–
Cc1nn(-c2cccc(Cl)c2)c2nc(-c3ccco3)cc(C(=O)O)c12	–	–	90	–	–	–
CCn1cnc2sc(C(=O)N3CCN(c4ccc(OC)cc4)CC3)c(C)c2c1=O	–	31.8	56.8	–	–	–
Cc1cccc(NC(=O)Cc2ccc(F)cc2)c1	96.1	–	58.0	–	–	–
Cc1ccc(OCC(=O)NN2C(=O)c3ccccc3C2=O)c(C)c1	–	–	–	–	–	–
S=C(Nc1ccccn1)c1ccccn1	66	–	51	–	–	–
O=C(Cn1nc(-c2ccc(Cl)cc2)ccc1=O)NCCCN1CCN(Cc2ccccc2)CC1	–	–	–	–	–	–
CCCOC(=O)c1ccc2c(c1)C(=O)N(c1ccccc1)C2=O	–	–	–	–	–	–
COC(=O)c1cccc(NC(=O)C2C3CCC(C3)C2C(=O)O)c1 (stereo unspecified)	–	–	–	–	–	–
O=C(Cc1cccc2ccccc12)Nc1ccc(-c2cc3ccccc3oc2=O)cc1	–	–	–	–	–	–
N#CCCCSc1ncccc1-c1nc2ccccc2[nH]1	·	–	·	·	–	·
CCOC(=O)c1cc(OC(=O)c2cccnc2)n(-c2ccccc2)n1	–	–	–	–	–	–
CCCCCC1CC(CC(=O)O)C(=O)O1 (stereo unspecified)	–	–	–	–	–	–
O=C(CSc1ncn[nH]1)N(C1CCCCC1)C1CCCCC1	–	–	–	–	–	–
SMILES	CYP2C19 inhib	PostGolgi ctrl	CYP2C9 inh	CYP2C19 activ	PostGolgi yeast	CYP2C9 activ
O=C(CSc1nnnn1-c1ccc2c(c1)OCCO2)Nc1nc2c(s1)CCCC2	–	–	–	–	–	–
Cn1c(-c2ccc(Br)o2)nc2ccccc21	75	–	–	–	–	–
CCc1ccc(NC(=O)c2sccc2-n2cccc2)cc1	–	–	–	–	–	–
COc1ccccc1C(=O)N1CCN(c2cccc(C(F)(F)F)c2)CC1	92	–	68	–	–	–
O=C(COC(=O)c1ccc2ccccc2c1)Nc1ncc(C(F)(F)F)cc1Cl	–	–	–	–	–	–
CCCC12CN3CC(CCC)(CN(C1)C3C(O)C(O)C(O)CO)C2=O (stereo unspecified)	–	–	–	–	–	–
Cc1ccc(CN2C(=O)C3CCCN3c3ccc(S(=O)(=O)N4CCOCC4)cc32)cc1 (stereo unspecified)	–	–	–	–	–	–
CSc1ccc(-c2nnn(CC(=O)NCc3ccccc3)n2)cc1	–	–	–	–	–	–
O=C(CN1CCCCC1)Nc1cc(Cl)ccc1Cl	63.2	–	–	–	–	2.2
CCN(c1ccccc1)S(=O)(=O)c1ccc(NCC2COc3ccccc3O2)nc1 (stereo unspecified)	52	56	84	–	–	–
OCCN(Cc1ccccc1)Cc1cccc(Cl)c1Cl	93	–	76	–	–	–
CCOC(=O)c1sc(=S)n(-c2ccc(Cl)cc2)c1SC	–	–	–	–	–	–
CN(CC(CC(=O)Nc1nncs1)c1ccccc1)S(=O)(=O)c1ccccc1 (stereo unspecified)	90	–	54	–	–	–
COC(=O)c1cccc(S(=O)(=O)N2CCC(C)CC2)c1	55	–	–	–	–	–
O=C(N/N=C1\CCCc2ccccc21)C(O)c1ccccc1 (stereo unspecified)	–	–	–	–	–	–
CCOc1cc(C2c3c(oc4cc(C)c(Cl)cc4c3=O)C(=O)N2Cc2ccco2)ccc1O (stereo unspecified)	–	–	–	–	–	–
CC(C)(C)c1csc(N(CCC#N)CCC#N)n1	54.1	–	56.1	–	–	–
Cn1cc(CN2CCc3ccccc3C2)c2ccccc21	96	–	–	–	–	–
Nc1cc(=O)nc(SCC(=O)NC2CCCCC2)n1-c1ccccc1	–	–	–	–	–	–
O=C(Nc1nc(-c2cccs2)cs1)c1cccc(S(=O)(=O)N2CCCCCC2)c1	72	–	94	–	–	–
O=C1C2C3C=CC(C3=C3CCCCC3)C2C(=O)N1Cc1ccccc1 (stereo unspecified)	–	–	55	–	–	–
COc1ccc(NC(=O)CCN2CCN(S(=O)(=O)c3cc(Cl)ccc3OC)CC2)cc1	96.8	–	64.8	–	–	–
Cc1noc(C)c1COC(=O)CCCOc1ccc(Cl)cc1Cl	84.3	–	80.3	–	–	–
Cc1oc2c(C)c(O)ccc2c(=O)c1-c1cnn(-c2ccccc2)c1	–	–	–	–	–	–
O=C(Cc1ccc(Cl)cc1)Nc1ccc(N2CCN(C(=O)c3ccco3)CC2)c(Cl)c1	92	60	97	–	–	–
SMILES	CYP2C19 inhib	PostGolgi ctrl	CYP2C9 inh	CYP2C19 activ	PostGolgi yeast	CYP2C9 activ
CCCCCC1CC(CC#CCN2CCOCC2)C(=O)O1 (stereo unspecified)	·	–	·	·	–	·
O=C(CSc1nnc(-c2ccco2)n1Cc1ccco1)Nc1ccccc1	–	–	64	–	–	–
CCOC(=O)c1c(C)c(C(=O)NCCCN2CCCC2=O)c(C)n1CC	–	–	–	–	–	–
CS(=O)(=O)Nc1ccccc1C(=O)N1CCCC1	–	–	–	–	–	–
CN1c2ccccc2C(C)(C)C12C=Nc1c(cc(N3CCOCC3)c3ccccc13)O2 (stereo unspecified)	–	–	70	–	–	–
Cc1cccc(N(CC(=O)NCC2CCCO2)C(=O)CCC(=O)Nc2cc(C)on2)c1 (stereo unspecified)	–	–	52	–	–	–
